Measured values from publication PMC12820563, “FoxP3 forms a head-to-head dimer in vivo and stabilizes its multimerization on adjacent microsatellites”.
Over roughly 16,000 sequences, “rpm ratio (pull-down/input)” has its median near 0.5; the highest 2% begin near 5.5. The entries come from a sample that favours the highest values as a whole.

target: T1, MBP-FoxP3dN (Mus musculus, UniProt Q99JB6 188-423); test: PD-seq (MBP pull-down with sequencing); 20 mM Tris-HCl pH 7.5, 100 mM NaCl, 1.5 mM MgCl2, 0.4 uM protein, 0.1 uM dsDNA library, 30 min, room temperature, amylose pull-down; high values mean tight binding; settings: protein: recombinant; tags: His6-MBP; chain copies: 2; dsDNA, one strand shown
T1 sequence: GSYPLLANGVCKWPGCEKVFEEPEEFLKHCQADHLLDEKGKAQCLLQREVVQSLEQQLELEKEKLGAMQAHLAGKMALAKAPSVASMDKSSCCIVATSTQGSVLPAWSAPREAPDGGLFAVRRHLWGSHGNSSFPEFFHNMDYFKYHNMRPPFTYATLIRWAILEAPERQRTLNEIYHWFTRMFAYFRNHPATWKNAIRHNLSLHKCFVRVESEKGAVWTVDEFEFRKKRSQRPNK
Procedure, shortened: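 Binding is reads-per-million enrichment of pull-down over input, with replicates pooled. It comes from 30 min room-temperature incubation in Tris pH 7.5 buffer with NaCl and MgCl2 of 0.4 µM His6-MBP-tagged, N-terminally truncated mouse FoxP3 or FoxP1 fragment from E. coli with 0.1 µM Klenow-filled degenerate double-stranded DNA library, followed by amylose resin capture, three washes and Illumina sequencing of the released DNA.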

Row | Sequence | binding signal
1 | GATGATTGTTCTCCCAGCTGATGAATTGTTTTTTTCGAGTAAACAAATTTTCCTAATCTTTCTGTTCAAGCGCCATCTAC | 4.84 RPM ratio (pull-down/input)
2 | GATGATTGTTCTCCCAGCTGATGAATTGCTATTTTCGAGTAAACAAATTTTCCTAATCTTTCTGTTCAAGCGCCATCTAC | 1.47 RPM ratio (pull-down/input)
3 | GATGATTGTTCTCCCAGCTGATGAATTTGCTGTGTCGAGTAAACAAATTTTCCTAATCTTTCTGTTCAAGCGCCATCTAC | 6.29 RPM ratio (pull-down/input)
4 | GATGATTGTTCTCCCAGCTGATGAATTGGTCCACTCGAGTAAACAAATTTTCCTAATCTTTCTGTTCAAGCGCCATCTAC | 0.387 RPM ratio (pull-down/input)
5 | GATGATTGTTCTCCCAGCTGATGAATTCCAAATCTCGAGTAAACAAATTTTCCTAATCTTTCTGTTCAAGCGCCATCTAC | 0.26 RPM ratio (pull-down/input)
6 | GATGATTGTTCTCCCAGCTGATGAATTTGCGAATTCGAGTAAACAAATTTTCCTAATCTTTCTGTTCAAGCGCCATCTAC | 1.18 RPM ratio (pull-down/input)
7 | GATGATTGTTCTCCCAGCTGATGAATTCGCGCATTCGAGTAAACAAATTTTCCTAATCTTTCTGTTCAAGCGCCATCTAC | 7.06 RPM ratio (pull-down/input)
8 | GATGATTGTTCTCCCAGCTGATGAATTTTATTTTTCGAGTAAACAAATTTTCCTAATCTTTCTGTTCAAGCGCCATCTAC | 4.17 RPM ratio (pull-down/input)
9 | GATGATTGTTCTCCCAGCTGATGAATTTATCGCCTCGAGTAAACAAATTTTCCTAATCTTTCTGTTCAAGCGCCATCTAC | 1.07 RPM ratio (pull-down/input)
10 | GATGATTGTTCTCCCAGCTGATGAATTCGTATATTCGAGTAAACAAATTTTCCTAATCTTTCTGTTCAAGCGCCATCTAC | 2.61 RPM ratio (pull-down/input)
11 | GATGATTGTTCTCCCAGCTGATGAATTTCAGGGCTCGAGTAAACAAATTTTCCTAATCTTTCTGTTCAAGCGCCATCTAC | 0.225 RPM ratio (pull-down/input)
12 | GATGATTGTTCTCCCAGCTGATGAATTGTTATTTTCGAGTAAACAAATTTTCCTAATCTTTCTGTTCAAGCGCCATCTAC | 4.89 RPM ratio (pull-down/input)
13 | GATGATTGTTCTCCCAGCTGATGAATTCGGTAGGTCGAGTAAACAAATTTTCCTAATCTTTCTGTTCAAGCGCCATCTAC | 0.485 RPM ratio (pull-down/input)
14 | GATGATTGTTCTCCCAGCTGATGAATTGCATCCCTCGAGTAAACAAATTTTCCTAATCTTTCTGTTCAAGCGCCATCTAC | 4.21 RPM ratio (pull-down/input)
15 | GATGATTGTTCTCCCAGCTGATGAATTGTTAGGCTCGAGTAAACAAATTTTCCTAATCTTTCTGTTCAAGCGCCATCTAC | 0.88 RPM ratio (pull-down/input)
16 | GATGATTGTTCTCCCAGCTGATGAATTTTGCATTTCGAGTAAACAAATTTTCCTAATCTTTCTGTTCAAGCGCCATCTAC | 6.44 RPM ratio (pull-down/input)
17 | GATGATTGTTCTCCCAGCTGATGAATTTTTTTAGTCGAGTAAACAAATTTTCCTAATCTTTCTGTTCAAGCGCCATCTAC | 0.273 RPM ratio (pull-down/input)
18 | GATGATTGTTCTCCCAGCTGATGAATTCTCATGTTCGAGTAAACAAATTTTCCTAATCTTTCTGTTCAAGCGCCATCTAC | 0.416 RPM ratio (pull-down/input)
19 | GATGATTGTTCTCCCAGCTGATGAATTGATGCAATCGAGTAAACAAATTTTCCTAATCTTTCTGTTCAAGCGCCATCTAC | 5.86 RPM ratio (pull-down/input)
20 | GATGATTGTTCTCCCAGCTGATGAATTGTTGTTGTCGAGTAAACAAATTTTCCTAATCTTTCTGTTCAAGCGCCATCTAC | 7.65 RPM ratio (pull-down/input)

Row | Sequence | binding signal
21 | GATGATTGTTCTCCCAGCTGATGAATTGTGGTTTTCGAGTAAACAAATTTTCCTAATCTTTCTGTTCAAGCGCCATCTAC | 2.03 RPM ratio (pull-down/input)
22 | GATGATTGTTCTCCCAGCTGATGAATTCAATAGCTCGAGTAAACAAATTTTCCTAATCTTTCTGTTCAAGCGCCATCTAC | 0.877 RPM ratio (pull-down/input)
23 | GATGATTGTTCTCCCAGCTGATGAATTGTGCGTCTCGAGTAAACAAATTTTCCTAATCTTTCTGTTCAAGCGCCATCTAC | 6.12 RPM ratio (pull-down/input)
24 | GATGATTGTTCTCCCAGCTGATGAATTGTATACATCGAGTAAACAAATTTTCCTAATCTTTCTGTTCAAGCGCCATCTAC | 5.87 RPM ratio (pull-down/input)
25 | GATGATTGTTCTCCCAGCTGATGAATTCCGCGCCTCGAGTAAACAAATTTTCCTAATCTTTCTGTTCAAGCGCCATCTAC | 1.68 RPM ratio (pull-down/input)
26 | GATGATTGTTCTCCCAGCTGATGAATTGTACTACTCGAGTAAACAAATTTTCCTAATCTTTCTGTTCAAGCGCCATCTAC | 0.546 RPM ratio (pull-down/input)
27 | GATGATTGTTCTCCCAGCTGATGAATTGTTTTCTTCGAGTAAACAAATTTTCCTAATCTTTCTGTTCAAGCGCCATCTAC | 4.15 RPM ratio (pull-down/input)
28 | GATGATTGTTCTCCCAGCTGATGAATTGCGGTCATCGAGTAAACAAATTTTCCTAATCTTTCTGTTCAAGCGCCATCTAC | 1.01 RPM ratio (pull-down/input)
29 | GATGATTGTTCTCCCAGCTGATGAATTTGATTGATCGAGTAAACAAATTTTCCTAATCTTTCTGTTCAAGCGCCATCTAC | 2.23 RPM ratio (pull-down/input)
30 | GATGATTGTTCTCCCAGCTGATGAATTTGCAGCATCGAGTAAACAAATTTTCCTAATCTTTCTGTTCAAGCGCCATCTAC | 1.6 RPM ratio (pull-down/input)
31 | GATGATTGTTCTCCCAGCTGATGAATTTTGTGTGTCGAGTAAACAAATTTTCCTAATCTTTCTGTTCAAGCGCCATCTAC | 5.59 RPM ratio (pull-down/input)
32 | GATGATTGTTCTCCCAGCTGATGAATTATACGAGTCGAGTAAACAAATTTTCCTAATCTTTCTGTTCAAGCGCCATCTAC | 0.404 RPM ratio (pull-down/input)
33 | GATGATTGTTCTCCCAGCTGATGAATTGGAAGCATCGAGTAAACAAATTTTCCTAATCTTTCTGTTCAAGCGCCATCTAC | 0.654 RPM ratio (pull-down/input)
34 | GATGATTGTTCTCCCAGCTGATGAATTCCCTGCCTCGAGTAAACAAATTTTCCTAATCTTTCTGTTCAAGCGCCATCTAC | 0.312 RPM ratio (pull-down/input)
35 | GATGATTGTTCTCCCAGCTGATGAATTTAGTTAGTCGAGTAAACAAATTTTCCTAATCTTTCTGTTCAAGCGCCATCTAC | 2.54 RPM ratio (pull-down/input)
36 | GATGATTGTTCTCCCAGCTGATGAATTTACTTCTTCGAGTAAACAAATTTTCCTAATCTTTCTGTTCAAGCGCCATCTAC | 0.632 RPM ratio (pull-down/input)
37 | GATGATTGTTCTCCCAGCTGATGAATTTCTACCGTCGAGTAAACAAATTTTCCTAATCTTTCTGTTCAAGCGCCATCTAC | 0.222 RPM ratio (pull-down/input)
38 | GATGATTGTTCTCCCAGCTGATGAATTTACCTCCTCGAGTAAACAAATTTTCCTAATCTTTCTGTTCAAGCGCCATCTAC | 0.573 RPM ratio (pull-down/input)
39 | GATGATTGTTCTCCCAGCTGATGAATTGTGTTTGTCGAGTAAACAAATTTTCCTAATCTTTCTGTTCAAGCGCCATCTAC | 8.45 RPM ratio (pull-down/input)
40 | GATGATTGTTCTCCCAGCTGATGAATTGATAATCTCGAGTAAACAAATTTTCCTAATCTTTCTGTTCAAGCGCCATCTAC | 0.411 RPM ratio (pull-down/input)
